# Laboratory results as given in PubChem BioAssay (NCI).
# The panel holds about 83,000 compounds, 20% with a hit somewhere; the sample as a whole holds those more often.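 Single-dose data. Exposure time 48 hours. Values below 10 considered active.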 The source made the active and inactive calls.
# System: UACC-62 melanoma
# Assay: NCI-60 one-dose screen, 48 h (100 = growth as untreated, 0 = no growth, -100 = all killed)
# Conditions: 10 µM unless noted
row,SMILES,growth
1,CC1=CCc2ccccc21,86.2% (inactive)
2,O=C1Nc2ccccc2/C1=C/C(=O)c1ccc(N2CCCCC2)cc1,68.6% (inactive)
3,COc1ccc2nc3c(cc2c1)C(=O)CC(c1ccccc1)C3 (configuration not stated),36.9% (inactive)
4,Oc1ccc(N=Nc2nccs2)c(O)c1,44.3% (inactive)
5,Cc1cc(-c2ccc(N=Nc3c(S(=O)(=O)O)cc4cc(S(=O)(=O)O)cc(N)c4c3O)c(C)c2)ccc1N=Nc1cc(S(=O)(=O)O)c2ccccc2c1O,93.6% (inactive)
6,C#CCNC(=O)CC[C@]1(C)[C@H]2CC[C@@H]3[C@@H]([C@@](C)(O)CCC=C(C)C)CC[C@@]3(C)[C@]2(C)CC[C@H]1C(=C)C,34% [100 µM] (inactive)
7,CC(=O)Nc1ccc2nc3ccc(NC(C)=O)cc3[n+](-c3ccccc3)c2c1,103% (inactive)
8,CCN(CC)CCCCCCNc1cccc2cc(Br)cnc12,113% (inactive)
9,COc1ccc(NC(=S)NNc2ccc(-c3ccc(OC)c(OC)c3)nn2)cc1,102% (inactive)
10,O=[N+]([O-])c1cc([N+](=O)[O-])c(NN=C(c2ccc(O)cc2)c2ccc(O)cc2)cc1Cl,18.4% (inactive)
11,CC(C)C1=NOC(=O)C1=Cc1cn(-c2ccccc2)nc1-c1cccc([N+](=O)[O-])c1,83.9% (inactive)
12,C=C(C)[C@@H]1CC[C@]2(C(=O)NCCNCCNCCN)CC[C@]3(C)[C@H](CC[C@@H]4[C@@]5(C)CC[C@H](O)C(C)(C)[C@@H]5CC[C@]43C)[C@@H]12,-100% [100 µM] (active)
13,O=C1COCCN1c1ccc(Nc2nc(Cl)nc(N3CCOCC3)n2)cc1,96% (inactive)
14,Cn1cc(-c2noc(-c3cn(C)c4ncc(F)cc34)n2)c2cc(Br)ccc21,76.1% (inactive)
15,CC1(C)NCCC[C@]2(C)[C@H]3C=CC4=C5C[C@](C)(CO)CC[C@]5(C)CC[C@@]4(C)[C@]3(C)CC[C@@H]12,-94.3% [100 µM] (active)
16,CCCC(NC(=O)OCc1ccccc1)C(=O)O (configuration not stated),89.6% (inactive)

row,SMILES,growth
1,CC(C)C1=NOC(=O)C1=Cc1cn(-c2ccccc2)nc1-c1ccc(Cl)cc1,75.6% (inactive)
2,COc1cc(OC)cc(C(=O)Nc2cc(-c3cccnc3)nc(NCCCN3CCOCC3)n2)c1,97.6% (inactive)
3,Brc1ccc2c(c1)CN(C1CCCCC1)CO2,105% (inactive)
4,CC/C=C(\C)C(CCC)(CN=O)C(=O)OCC (configuration not stated),110% (inactive)
5,O=C(Nc1ccc(F)cc1)c1ccccc1,90.8% (inactive)
6,O=C(O)c1cccc(CN2CCN(c3cc4c(cc3F)c(=O)c(C(=O)O)cn4C3CC3)CC2)c1O,102% (inactive)
7,COC(=O)c1c(C)[nH]c(/C=C2\N=C(c3ccc[nH]3)C=C2OC)c1C,-62.8% (active)
8,C=CCCC1(C)NC(=O)NC1=O (configuration not stated),99.2% (inactive)
9,O=[N+]([O-])c1cccc(N=NNc2cccc([N+](=O)[O-])c2)c1,76.5% (inactive)
10,Cc1ccc(N)c(O)c1,101% (inactive)
11,CCN(CC)c1ccc2cc(NC(=O)OCCNC(=O)CCNC(=O)[C@H](CC(C)C)NC(=O)C(C)(C)NC(=O)C(C)(C)NC(=O)[C@H](CC(C)C)NC(=O)CCNC(=O)C(C)(C)NC(=O)[C@H](CC(C)C)NC(=O)CCNC(=O)[C@@](C)(CC)NC(=O)[C@H](C)NC(=O)CCNC(=O)C(C)(C)NC(=O)[C@H](C)NC(=O)[C@@H]3CCCN3C(=O)[C@@](C)(CC)NC(=O)[C@H](Cc3ccccc3)NC(=O)C3CCCN3C(=O)C(C)(C)NC(=O)C3CCCN3C(=O)C(C)(C)NC(C)=O)c(=O)oc2c1 (some centres not stated),-76.2% (active)
12,COC(=O)[C@]12CCC(C)(C)C[C@H]1C1=CC[C@@H]3[C@@]4(C)C/C(=C/c5cccnc5)C(=O)C(C)(C)[C@@H]4CC[C@@]3(C)[C@]1(C)CC2,-59.4% [100 µM] (active)
13,CC(C)[C@H]1COC(=O)N1[C@@H]1C(=O)N([C@@H](CCC(=O)N2CCN(C3CCCC3)CC2)C(=O)N[C@@H]2CCCc3ccccc32)[C@@H]1/C=C/c1cccc(Cl)c1,67.8% (inactive)
14,CCN=Cc1c(O)c(O)c(C(C)C)c2cc(C)c(-c3c(C)cc4c(C(C)C)c(O)c(O)c(C=NCC)c4c3O)c(O)c12,76.8% (inactive)
15,O=c1cc(-c2ccccc2)oc2c(O)c(O)ccc12,72.7% (inactive)
16,COc1ccc(C2NC(=O)C(C#N)c3c2sc2c(F)cccc32)cc1 (configuration not stated),36.4% (inactive)
